Screening data (PubChem)
Only some compounds are listed: those with a hit (about 5.7% of all), similar ones and a draw of the others.
VP16 counter: VP16 counterscreen qHTS for inhibitors of ROR gamma transcriptional activity | Potency, µM (doses to about 53.6 µM), hits mostly inhibitors | Drosophila S2 Gal4-VP16 UAS-luciferase, luminescence, 20 h | hit rate 3.5% among 310,000;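 note: Gal4-VP16 expression switched on by copper sulfate through the metallothionein promoter; nearly all actives have a fitted effect of over 50% in size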
NPSR antagonist: qHTS Assay for Antagonists of the Neuropeptide S Receptor: cAMP Signal Transduction. Potency, µM (top dose mostly 38.3 µM), most hits filed as inhibitors. hit rate 1% among 220,000. CHO-NPSR cells, cAMP TR-FRET, antagonist mode. Q6W5P4; note: nearly all actives have a fitted effect of over 50% in size
RORgamma inh: qHTS for inhibitors of ROR gamma transcriptional activity; Nuclear receptor ROR-gamma (Mus musculus), P51450; Drosophila S2 Gal4-RORgamma UAS-luciferase reporter, 20 h; Potency, µM (doses to about 53.6 µM), hits mostly inhibitors; hit rate 5.4% among 310,000; note: nearly all actives have a fitted effect of over 60% in size
Target sequence (P51450 whole entry, looked up, the tested form may be a part): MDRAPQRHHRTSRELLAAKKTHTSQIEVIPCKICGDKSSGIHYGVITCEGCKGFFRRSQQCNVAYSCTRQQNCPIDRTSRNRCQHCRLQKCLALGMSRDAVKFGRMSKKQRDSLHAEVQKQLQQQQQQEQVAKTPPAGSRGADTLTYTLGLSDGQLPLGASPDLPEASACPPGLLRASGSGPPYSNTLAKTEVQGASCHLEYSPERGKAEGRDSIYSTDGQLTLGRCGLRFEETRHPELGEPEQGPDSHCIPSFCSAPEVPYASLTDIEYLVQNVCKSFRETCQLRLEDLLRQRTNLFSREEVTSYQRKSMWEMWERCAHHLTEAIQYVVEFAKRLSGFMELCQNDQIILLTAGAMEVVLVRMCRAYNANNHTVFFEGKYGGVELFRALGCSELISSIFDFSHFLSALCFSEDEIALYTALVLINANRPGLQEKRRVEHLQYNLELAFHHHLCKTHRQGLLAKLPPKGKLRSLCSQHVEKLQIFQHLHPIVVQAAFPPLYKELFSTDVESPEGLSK
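Drosophila Schneider cells stably carrying a metallothionein-driven Gal4 DBD–ROR gamma fusion and a UAS-Photinus luciferase reporter were exposed to compound for 1 hr, then induced with copper sulfate (700 uM final) for 20 hr at ambient temperature before luminescence reading.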
B2AR arrestin: qHTS assay of beta-arrestin-biased ligands of beta2-adrenergic receptor. beta-arrestin recruitment to beta2AR, cell-based reporter. AID 492947, 2010. hit rate 0.02% among 330,000. Potency, µM (top dose mostly 46.1 µM), usual class: activators. Beta-2 adrenergic receptor (Homo sapiens), P07550; note: nearly all actives have a fitted effect of over 65% in size
Hits are given with their value; i = inactive; ? = inconclusive; nt = no result shown; [ ] = another dose, or the depositor's remark. Calls come from the whole dose curve; as a rule, active = well fitted curve in the direction sought with a large enough effect; inconclusive = small, poorly fitted or top-dose-only effect, or another doubt; inactive = no such curve, though single readings can be large; an effect the other way counts as inactive or inconclusive.

SMILES | VP16 counter | NPSR antagonist | RORgamma inh | B2AR arrestin
COc1cccc2sc(Nc3nc(-c4ccncc4)cs3)nc12 | i | i | 12.6µM | i
COc1ccc(CNC(=O)CCS(=O)(=O)c2cc3c(cc2Cl)NC(=O)CO3)cc1 | i | nt | i | i
CC(=O)Nc1cccc(NC(=O)c2cc([N+](=O)[O-])ccc2N2CCCCC2)c1 | nt | nt | nt | i
Cc1nc2cc(-c3ccccc3)sc2c(=O)n1N | 1.6µM | i | 0.71µM | i
CC(C)c1ccc(-c2c(C#N)c(N)nc(SCC(=O)N3CCCCC3)c2C#N)cc1 | i | 10µM | i | i
CCOc1ccc2c(c1)n([O-])c1c([n+]2=O)CCCC1 | ? | i | 12.6µM | i
Cn1c(/C=C/c2ccc(Br)cc2)c([N+](=O)[O-])c(=O)n(C)c1=O | i | nt | 11.2µM | i
O=C(N/N=C\c1ccc(COc2ccc([N+](=O)[O-])cc2)o1)c1ccc(Cl)cc1 | ? | i | 13µM | i
COc1ccc(NC(=O)CN2CCN(S(=O)(=O)N3CCCCCC3)CC2)cc1 | i | nt | i | i
COc1ccccc1/C=C/C=N/n1c(-c2ccc(F)cc2)n[nH]c1=S | i | i | 2µM | i
C=CCn1c(-c2ccc3ncccc3c2)n[nH]c1=S | ? | i | ? | i
CC(=O)N(C)c1ccc(NC(=O)/C=C/c2ccccc2Cl)cc1 | 18µM | i | 1.1µM | i
CC(/C=N/n1c(COc2ccccc2)n[nH]c1=S)=C\c1ccccc1 | ? | i | 2.5µM | i
O=C(OCC(=O)N1CCC(c2ccccc2)=N1)c1ccc([N+](=O)[O-])s1 | nt | nt | nt | i
CN(C)c1ccc(/C=C/c2c([N+](=O)[O-])c(=O)n(C)c(=O)n2C)cc1 | i | nt | i | i
CCCCc1ccc(/C=C2\C(=O)c3ccccc3C(O)=C2C(=O)OCC)cc1 | i[0.365 µM] | ? | 10µM | i
CCOc1cc(/C=C2\C(=O)N(c3ccc(C(N)=O)cc3)N=C2C)ccc1OC(=O)c1cccs1 | i | ? | i | i
C=CCOc1ccccc1/C=N/NC(=O)c1ccc(Cl)cc1Cl | i | i | ? | i
Cc1ccc(C(=O)N/N=C\c2cccn2C)cn1 | ? | i | 11µM | i
COc1cccc(/C=N/NC(=O)c2c(-c3ccccc3)noc2C)c1O | 2µM | i | 0.355µM | i
S=C(Nc1cccc2ccccc12)NC1CCCCC1 | 10µM | i | 2µM | i
NC(=O)c1cc[n+](CC2=C(C(=O)[O-])N3C(=O)[C@@H](NC(=O)Cc4cccs4)[C@@H]3SC2)cc1 | i | nt | i[2.98 µM] | nt
Cc1ccc(N=Nc2ccc(O)c3ncccc23)cc1C | 0.5µM | i | 0.14µM | i
COc1cc(NC(=O)CCc2nnc3ccc(N4CCOCC4)nn23)cc(OC)c1OC | i | nt | i | i
CC(Oc1ccc(Cl)cc1Cl)c1ccn[nH]1 (stereo not drawn) | i[10 µM] | i | i | i
SMILES | VP16 counter | NPSR antagonist | RORgamma inh | B2AR arrestin
CCS(=O)(=O)N1CCC2(CC1)OCCN2S(=O)(=O)c1ccc(C)cc1 | nt | nt | nt | i
COc1ccc(NC(=O)/C(Cl)=C(/Cl)S(=O)(=O)Cc2ccc(C)cc2)cn1 | 3.2µM | 4µM | 4.5µM | i
COc1ccc(NC(=O)c2nc[nH]c2C(=O)N2CCN(C(=O)OC(C)(C)C)CC2)cc1 | ? | i | ? | i
O=c1cc(-c2ccccc2)oc2cc(O)c(O)c(O)c12 | ? | nt | 28.2µM | i
CC(Oc1ccccc1Br)C(=O)N1CCc2ccccc21 (stereo not drawn) | i | i | 14µM | i
CCCCCc1ccc(OCCCC[n+]2ccc(C)cc2)c(CCCCC)c1 | 2.8µM | ? | 2µM | i
O=C(c1ccc(-c2ccccc2)cc1)C1CCCN(Cc2ccncc2)C1 (stereo not drawn) | i | i | 11µM | i
C[C@H]1/C=C\CC(=O)OC[C@H](C)C(=O)N2CCC[C@@H]2C(=O)OC1 | i[10 µM] | nt | i[10 µM] | nt
Cc1ccccc1N(CC(=O)NCC1CCCO1)C(=O)CCC(=O)Nc1nccs1 (stereo not drawn) | i | nt | i | i
Cc1cc(C)cc(NC(=O)CSc2nnc(-c3ccccc3C)o2)c1 | ? | ? | i | i
CCCC(=O)OCCNc1cc(Sc2nccn2C)c2nonc2c1[N+](=O)[O-] | 5µM | 10µM | 5.6µM | i
O=C(CSc1nnc(-c2ccc(O)cc2)o1)N1CCOCC1 | i | i | i | i
Cc1ccc(-n2c(C)cc(C(=O)COC(=O)c3ccc[nH]c3=O)c2C)cc1 | nt | i | 11.2µM | i
COc1ccc(-n2c(-c3ccc(Br)cc3)nc(=S)c3c2CCCC3)cc1 | 10µM | i | 7.94µM | i
CCC1S/C(=N/N=C/c2ccco2)N(Cc2ccccc2C)C1=O (stereo not drawn) | i | i | i | i
COc1ccc(OC)c(-c2csc(N(CC3CCCO3)C(=O)C3CCCCC3)n2)c1 (stereo not drawn) | i | ? | i | i
CCOC(=O)CNC(=O)C(NC(=O)C1CCC(C)CC1)C(C)CC (stereo not drawn) | i | i | i | i
COc1ccc(C(=O)NCCSc2ccccn2)cc1 | ? | i | 13µM | i
COC(=O)Cc1ccc(NC(=S)NCCO)cc1 | i | i | i | i
Cc1csc(N/N=C/c2ccccn2)n1 | 1.1µM | ? | 0.35µM | i
COc1ccc(N2C(=O)CC(Sc3n[nH]c(-c4ccccc4)n3)C2=O)cc1 (stereo not drawn) | i | i | 11µM | i
Cc1ccc(/C=C/C(=O)Nc2ccccc2C(N)=O)cc1 | ? | i | 3.55µM | i
Cc1ccc(S(=O)(=O)N2CCC(C(=O)NC3CC(C)(C)NC(C)(C)C3)CC2)cc1 | i | nt | i | i
CC(=O)NNC(=S)NC(=O)c1ccccc1 | i | i | ? | i
COc1ccccc1/C=C/C(=O)Nc1cccnc1Cl | i | nt | ? | i
SMILES | VP16 counter | NPSR antagonist | RORgamma inh | B2AR arrestin
Nc1cccc(B(O)O)c1 | i | nt | i | nt
CCCOc1ccc(CN(CCC#N)C(=S)NC(=O)c2ccccc2)cc1 | 0.56µM | i | 0.32µM | i
CCOC(=O)c1sc(NC(=S)NC(=O)C2CCCC2)cc1C | 3.2µM | ? | 4.5µM | i
O=C1c2cccc3c2[C@@H](CCC3)CN1[C@@H]1CN2CCC1CC2 | i | nt | i | nt
CCc1cc2c(nc1CC)CCN(CC/C(C)=N/OCC[C@@H]1C=C[C@H](OC(C)=O)[C@H](COC(C)=O)O1)C2 | i[10 µM] | nt | i[10 µM] | nt
CCCCc1ccc(/C(C)=N/Nc2cc(N3CCOCC3)nc(C)n2)cc1 | ? | nt | 13µM | i
COc1ccc(C(=O)C2CCCN(Cc3c[nH]c4ccccc34)C2)c(OC)c1 (stereo not drawn) | i | i | i | i
Cc1ccccc1N=C1NC(=O)/C(=C/c2cccn2-c2cccc(C(=O)O)c2)S1 | i[10 µM] | i | i | i
CCCCCCCCCCCCCCCCCCCCCC(=O)Nc1ccn([C@@H]2O[C@H](CO)[C@@H](O)[C@@H]2O)c(=O)n1 | i | nt | i | nt
NC(=O)COC(=O)CCCSc1nc2ccccc2s1 | 12.6µM | i | 7.94µM | i
Cc1nnc(NC(=O)c2ccc(S(=O)(=O)N3CCCCC3C)cc2)o1 (stereo not drawn) | 1.1µM | nt | 1.1µM | i
O=c1[nH]c(N/N=C\c2ccc(F)cc2)nc2ccccc12 | i | i | 10µM | i
